Anthrax LF prot – Bacillus anthracis LF protease inhibitors, primary screen, biochemical, multiplex microsphere, MLPCN library; Lethal factor (Bacillus anthracis), P15917; multiplex microsphere protease cleavage assay; inhibition, % at 10 µM; actives 0.12% (n = 360,000); note: plate controls were buffer without enzyme for full effect and enzyme alone for no effect
Bead autofluor – counter-screen for toxin protease inhibitors: compound fluorescence. fluorescence intensity (concentration not given with the values). compound autofluorescence counterscreen, microsphere flow cytometry; stronger effect = higher value. actives 3.1% (n = 360,000). AID 624483; in the data active = fluorescence intensity above about 16000; inconclusive = no clear call, values can overlap the other calls
BoNT A protease – BoNT/A light chain protease inhibitors, primary screen, biochemical, flow cytometry, MLPCN library | Botulinum neurotoxin type A light chain protease (Clostridium botulinum A str. ATCC 3502) | multiplex microsphere protease substrate cleavage | inhibition, % at 10 µM | actives 0.17% (n = 360,000); note: plate controls were buffer without enzyme for full effect and enzyme alone for no effect
MazF activator – activators of E. coli MazEF toxin-antitoxin RNase, primary screen, biochemical, fluorescence, uHTS; Endoribonuclease toxin MazF (Escherichia coli (strain K12)), P0AE70; actives 0.32% (n = 350,000); activation, % at 20 µM; FAM/BHQ RNA-DNA oligo cleavage fluorescence, 5 h; in the data active = activation above about 50%
Target sequence (P0AE70 whole entry, looked up): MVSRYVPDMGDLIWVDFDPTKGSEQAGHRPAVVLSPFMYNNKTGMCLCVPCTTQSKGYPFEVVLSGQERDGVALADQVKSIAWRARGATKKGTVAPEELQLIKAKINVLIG
BoNT-F LC inh – BoNT/F light chain protease inhibitors, primary screen, biochemical, flow cytometry, MLPCN library; Botulinum neurotoxin type F light chain protease (Clostridium botulinum); Multiplex microsphere protease cleavage assay; inhibition, % at 10 µM; actives 0.22% (n = 360,000); in the data active = inhibition above about 35%, passing the limit was not always enough; inconclusive = no clear call, values can overlap the other calls; note: plate controls were buffer without enzyme for full effect and enzyme alone for no effect
An asterisk follows results filed as active; ? = inconclusive; · = no result shown. An excerpt weighted towards active compounds, which were near 3.7% of everything screened. Cut-off read from the data, not from the text of the source, unless noted: active = inhibition above about 30%; inconclusive = no clear call, values can overlap the other calls; inactive = below that.

SMILES	Anthrax LF prot	Bead autofluor	BoNT A protease	MazF activator	BoNT-F LC inh
CCN1CCN(c2oc(-c3ccc(OC)cc3)nc2C#N)CC1	-4	16578*	-2	1	-2
CNc1ccc2ncc(-c3ccc(OC)c(OC)c3)n2n1	-4	3765	0	·	-1
CSCCC(NC(=O)c1ccccc1)C(=O)NC1CCCC1 (stereo not given)	-3	10885	0	-2	-4
O=C(CN1C(=O)NC2(CCCc3ccccc32)C1=O)c1ccc(F)c(F)c1 (stereo not given)	8	3958	0	-4	-3
CC(=O)c1cccc(NC(=O)c2oc(C)nc2C)c1	2	24179*	-1	2	-4
COc1ccc(N=c2oc3cc(O)ccc3cc2C(=O)NCC2CCCO2)c(OC)c1 (stereo not given)	?	?	3	85*	14
COc1ccccc1-n1cc(C(=O)NCC(=O)N2CCN(c3ccccc3)CC2)c2ccccc2c1=O	1	24097*	-3	3	-4
N#CC1=C(N)Oc2n[nH]c(-c3ccccc3)c2C1c1ccsc1 (stereo not given)	·	·	·	3	·
Cc1cc(C)c2nc(-c3ccccn3)cc(C(=O)Nc3ccc(S(=O)(=O)Nc4cc(C)on4)cc3)c2c1	-7	16205*	?	-1	-2
Cc1ccc(S(=O)(=O)Cc2ccc(C(=O)NCCCN3CCN(C)CC3)o2)cc1	-2	23094*	?	4	-4
CCOC(=O)c1ccc(NC(=O)C(CC)(CC)C(=O)OCC)cc1	2	18219*	-4	4	-9
CCOC(=O)c1cnn(-c2ccccc2)c1NC(=O)c1cccs1	3	7163	0	1	-2
CCCc1cc(C(=O)N2CCCC(Nc3ccc(C)c(C)c3)C2)n(C)n1 (stereo not given)	·	·	·	-16	·
C=CCOc1c(Br)cc(C2NC(=O)NC(C)=C2C(C)=O)cc1OCC (stereo not given)	-2	22042*	3	-5	1
CCC(C)(C)n1nnnc1C(c1cc2ccc(OC)cc2[nH]c1=O)N1CCN(C2CCCCC2)CC1 (stereo not given)	3	21897*	?	-6	-5
CCOC(=O)c1[nH]c(C)c(C(=O)N2CCN(c3cccc(Cl)c3)CC2)c1C	0	19964*	2	-10	1
O=C(NNC(=O)C1CCCO1)c1ccc(Cl)cc1 (stereo not given)	0	4010	1	5	37*
N#CCCN1CCN(C2=NC(=O)C(=C3CCCCC3)S2)CC1	-2	22432*	0	-1	0
O=C(OCC(=O)N1CCc2ccccc2C1)c1ccc(F)cc1Cl	-3	2939	-1	0	-1
CCCN1CCN(C(=O)c2ccc(Sc3ccc(C)cc3)c(NC(C)=O)c2)CC1	0	24723*	-4	-7	-6
CSc1nc(-c2ccc(N(C)C)cc2)c(C#N)c(=O)n1C	0	4391	1	136*	-6
Cc1nn(Cc2ccccc2)c(C)c1NC(=O)c1cc(-c2ccco2)on1	2	20385*	2	3	0
CCCCSc1nc2sc3c(c2c(=O)n1-c1ccc(OC)cc1)CCN(C)C3	-16	4814	6	15	?
c1ccc(OCc2nc(-c3cccs3)no2)cc1	1	19681*	0	-6	-2
C#Cc1ccc(CN2CCC(Oc3cc(C(=O)NC4CC4)ccc3OC)CC2)cc1	-4	6397	-2	2	-4
SMILES	Anthrax LF prot	Bead autofluor	BoNT A protease	MazF activator	BoNT-F LC inh
Cc1n[nH]c2ccc(Br)cc2c1=O	-3	2849	0	6	0
CCCCCCCCN1C(=O)[C@H](CC(=O)NCC2CCCCC2)C[C@@]2(C(=O)OC)CCCCC=C12	-7	5102	0	·	-6
CCCCCCn1c2c(c(=N)c3c1CCC3)CCC2	-1	22477*	?	6	2
Cc1coc2c1c(C)cc1oc(=O)c(CC(=O)N[C@@H](CC(C)C)C(=O)O)c(C)c12	3	3146	1	-2	34
O=C(c1cc2cc([N+](=O)[O-])ccc2oc1=O)N1CCOCC1	2	2529	0	-8	-1
Cc1occc1C(=O)N1CCN(C(c2ccccc2)c2ccccc2)CC1	-1	22960*	-1	-11	-1
Cc1ccc(-c2nc3cc(NS(=O)(=O)c4ccc(C)cc4)ccc3o2)cc1	-8	20631*	7	3	5
CCOc1cccc(CN(C)CC2CCCN(CCc3ccc(Cl)cc3)C2)c1O (stereo not given)	·	·	·	-26	·

Screens from PubChem.
